# Bioassay records deposited in PubChem BioAssay by National Center for Advancing Translational Sciences (NCATS).
# An excerpt weighted towards active compounds, which were near 7.9% of everything screened.
# HT1080 IDH1KD tx – kills HT-1080 cells with IDH1 knockdown; AID 686971; 360,000 compounds, 2% hits; Potency, µM (series often up to 46.1 µM), for inactives: at the top dose activity, negative = toxicity, usual class: cytotoxic; HT-1080 IDH1 knockdown viability, ATP luminescence, 48 h;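 further: 0% = DMSO wells and -100% = cell-free medium wells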
#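 Assay cells: HT-1080 with IDH1 knockdown, 750 per well, RPMI/5% FBS. Exposure: 48 h at 37 °C following 2 h pre-incubation. Read: CellTiter-Glo luminescence; fitted concentration-response, curve class assigned.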
# KB-V1 cytotox – kills drug-selected multidrug resistant KB-V1 cells. Potency, µM (series often up to 46.1 µM), usual class: cytotoxic. 400,000 compounds, 3.4% hits. KB-V1 MDR cells viability, CellTiter-Glo, 72 h. AID 1347076; further: on the % scale 0 is the no-effect control and ±100 the full control effect; nearly all actives have a fitted effect of over 60% in size
#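 Potencies derive from concentration-effect curves fitted to normalized luminescence (CellTiter-Glo) of KB-V1 cells treated for 72 h at 37 degrees C in phenol-red-free DMEM containing 10% FBS.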
# HT1080-NT tox – kills 2HG-producing HT-1080-NT fibrosarcoma cells. HT-1080-NT fibrosarcoma viability, CellTiter-Glo ATP luminescence, 48 h. Potency, µM (series often up to 46.1 µM), for the others: at the highest dose activity, negative = less viability, most hits filed as cytotoxic. 360,000 compounds, 1.6% hits;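 further: NT is the 2HG producing partner of a matched IDH1 knockdown line; 0% = DMSO-treated cells and -100% = media-only wells without cells; nearly all actives have a fitted effect of over 55% in size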
#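 Read-out is CellTiter-Glo luminescence after 10 minutes at room temperature, following 48 hours' compound treatment of HT-1080-NT cells (750 cells/well, RPMI, 5% FBS, 37 degrees C).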
# MCF10A rereplic – DNA re-replication induction in MCF 10a cells | Potency, µM (series often up to 46.1 µM), for inactives: at the top dose activity, positive = re-replication, usual class: activators | 350,000 compounds, 2.9% hits | MCF 10A DNA re-replication, Hoechst nuclear intensity, 48 h; further: % of control where 0% means no effect; nearly all actives have a fitted effect of over 50% in size
# KB-3-1 cytotox – KB-3-1 parental cell cytotoxicity; 400,000 compounds, 1.4% hits; Potency, µM (titrated, usually from 46.1 µM), hits mostly cytotoxic; KB-3-1 viability, CellTiter-Glo ATP luminescence, 72 h; further: on the % scale 0 is the no-effect control and ±100 the full control effect; nearly all actives have a fitted effect of over 60% in size
#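 Using CellTiter-Glo luminescence, growth of non-resistant KB-3-1 adenocarcinoma cells is assessed 72 h after pin-tool compound addition at 37 °C. Normalized responses across the concentration series yield fitted curves.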
# SW480 rereplic – inducers of DNA re-replication in SW480 colon cancer cells | SW480 DNA re-replication, Hoechst DNA content imaging, 48 h | Potency, µM (series often up to 46.1 µM), inactives show at the top dose re-replication activation, most hits filed as activators | 340,000 compounds, 1.8% hits | AID 624297; further: % of control where 0% means no effect; nearly all actives have a fitted effect of over 55% in size
#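 Quantitative HTS format with DMSO vehicle controls; 48 hr drug incubation at 37 C, then 40 min Hoechst staining and scanning imager measurement at 405 nm excitation.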
# * hit, by the source's call; i = inactive; ? = inconclusive; . = not tested or not shown; [ ] = remark or other dose. The call rests on the fitted dose curve; in most records, active means well fitted curve in the direction sought with a large enough effect; inconclusive means small, poorly fitted or top-dose-only effect, or another doubt; inactive means no such curve, though single readings can be large; an effect the other way counts as inactive or inconclusive. Potency means the concentration at half of the fitted maximal effect.
SMILES,HT1080 IDH1KD tx,KB-V1 cytotox,HT1080-NT tox,MCF10A rereplic,KB-3-1 cytotox,SW480 rereplic
COc1ccc(C(=O)NCC(c2cccnc2)N2CCN(c3ccccc3)CC2)cc1 (configuration not stated),.,i,.,.,?,.
O=C(O)c1cccc(-n2cccc2/C=C2\NC(=O)N(Cc3ccc(F)cc3)C2=O)c1,-9%,i,-15%,?,i,-6%
COC(=O)c1sccc1NC(=O)CSc1ccccc1NS(=O)(=O)c1ccc(F)cc1,-9%,?,-5%,?,i,9%
CC(C)C(=O)N1CCN(c2ccc([N+](=O)[O-])cc2Cl)CC1,8%,21µM*,2%,-4%,i,-6%
CN1C(=O)N(CC(=O)N2CCN(S(=O)(=O)c3ccc(Cl)s3)CC2)C(=O)C12CCCCC2,-5%,15µM*,1%,24%,i,4%
C=C(C)c1cccc(C(C)(C)NC(=O)Nc2cc(C)ccc2OC)c1,-1%,8.2µM*,-2%,12%,i,6%
CCCN(CCC)CCCNC(=O)c1ccc2c(c1)N(CC)C(=O)c1ccccc1S2=O (configuration not stated),-19%,i,-2%,-1%,?,0%
C=CCNc1nc2c(c(=O)n(C)c(=O)n2C)n1CCCCCC,-10%,1.5µM*,-1%,15%,1.5µM*,1%
COc1c2c(c3c(c1OC)c(=O)c1ccccc1n3C)OCO2,0%,13µM*,-1%,10%,i,15%
CC(=O)Nc1ccc(NC(=O)CCCN2C(=O)c3ccccc3C2=O)cc1,3%,i,4%,0%,i,1%
O=C(COC(=O)c1ccccc1)NC1CCCCCC1,-2%,i,-6%,-17%,i,-12%
COc1ccc2oc3cc(C)[n+]([O-])c(-c4ccc(Br)cc4)c3c2c1,-5%,2.9µM*,-8%,?,?,-6%
O=C(Nc1ccc(Cl)cc1)C1CCCCN1S(=O)(=O)c1ccccc1 (configuration not stated),?,3.7µM*,?,?,23µM*,?
COc1cc2ccnc(Cc3cccc(OC)c3OC)c2cc1OC,-29%,2.1µM*,-14%,?,7.3µM*,4%
Cc1cccc(NC(=O)CN2C(=O)N/C(=C\c3ccc(-c4cccc(C(=O)O)c4)o3)C2=O)c1,1%,i,1%,16µM*,i,18µM*
CC(O)CNCCCOc1ccccc1OCc1ccccc1 (configuration not stated),-16%,?,-7%,-1%,i,-8%
COCCNC(=O)CN1C(=O)CCn2nc(-c3cn(C)c4ccccc34)cc21,.,i,.,.,i,.
COC(=O)c1c(-c2c(Cl)cccc2Cl)noc1C(=O)NNC(=O)N(C)C,16%,i,8%,21%,i,-9%
CC1=NNC(=O)/C1=C\c1cn(-c2ccccc2)nc1-c1ccc(F)cc1,5.8µM*,?,10µM*,4.6µM*,i,?
Cc1c(N=Nc2c(-c3ccc([N+](=O)[O-])cc3)[nH]n(C(N)=S)c2=O)cccc1[N+](=O)[O-],?,16µM*,?,?,21µM*,?
CC(=O)c1cccc(NC(=O)c2ccc(-c3c(C)noc3C)c3ccoc23)c1,?,?,25%,.,i,.
FC(F)(F)c1nc2ccccc2n2c(-c3ccc(Cl)cc3Cl)nnc12,?,?,?,26%,18µM*,?
Cc1cc(C)n(-c2nc3ccccc3nc2N2CCN(C(=O)c3ccc(Cl)cc3)CC2)n1,?,i,-26%,1.8µM*,i,21µM*
CC(=O)Nc1ccc(S(=O)(=O)N2c3ccccc3C(C)=CC2(C)C)cc1,0.92µM*,?,1.3µM*,?,3.3µM*,?
O=C(c1cccn2c(=O)c3cc(Br)ccc3nc12)N1CCN(c2ccccn2)CC1,-9%,i,-20%,4%,i,1%
SMILES,HT1080 IDH1KD tx,KB-V1 cytotox,HT1080-NT tox,MCF10A rereplic,KB-3-1 cytotox,SW480 rereplic
CCCCn1c(N)c(N(CC(C)C)C(=O)C2CC(=O)N(Cc3ccco3)C2)c(=O)[nH]c1=O (configuration not stated),11%,i,2%,3%,i,-4%
CCN1CCN(C(CNS(=O)(=O)c2ccc(Br)cc2)c2cccnc2)CC1 (configuration not stated),7%,i,4%,12%,i,-5%
Cc1cc(N2CCN(c3ccccc3)CC2)nc(-n2nc(C)cc2C)n1,1.1µM*,2.6µM*,0.71µM*,?,i,?
CN(C(=O)c1cc(S(=O)(=O)N2CCOCC2)cs1)c1ccccc1,4%,i,3%,-4%,i,-10%
O=C(O)/C=C/c1cn(-c2ccccc2)nc1-c1ccc(-c2ccc([N+](=O)[O-])cc2)o1,18%,i,11%,3.3µM*,i,?
O=C(CCS(=O)(=O)c1ccccc1)Nc1ccc(S(=O)(=O)Nc2nccs2)cc1,-3%,i,-3%,5%,i,-2%
C=CC[n+]1c(/C=C2\C=Cc3cc(C)ccc3N2CC)ccc2ccccc21,13µM*,?,?,0%,?,-161%
CCOc1ccc2nc(NC(=O)c3cccc(-c4cc5ccccc5oc4=O)c3)sc2c1,16µM*,?,13µM*,?,i,16µM*
O=C1CCc2cc(S(=O)(=O)Nc3ccc(F)cc3)cc3c2N1CC3,2%,i,13%,3%,i,-422%
COc1ccc(NC(=O)C2CCCN(S(=O)(=O)c3cccnc3)C2)cc1OC (configuration not stated),8%,i,3%,4%,i,1%
CCCS(=O)(=O)N1CCC(C(=O)NCCCOC)CC1,25%,i,20%,0%,i,-7%
CC1CCCCN1CCCNC(=O)c1ccc2c(c1)sc1nc(-c3ccc(F)cc3)cn12 (configuration not stated),.,21µM*,.,.,i,.
COc1ccc(CCN2C(=O)CSC2=S)cc1OC,23µM*,5.8µM*,?,12µM*,6.5µM*,15µM*
O=C(NC12CC3CC(CC(C3)C1)C2)c1ccc(Br)o1,-24%,i,-11%,?,i,3%
Nc1ncc(Br)cc1S(=O)(=O)NCCc1ccccc1,-1%,i,-17%,3%,i,3%
O=C(CCl)Nc1ccccc1Sc1ccc(Cl)cc1,?,?,?,15µM*,?,15µM*
COc1ccc(CC(N)c2csc(NC(=O)Nc3ccccc3C(C)C)n2)cc1 (configuration not stated),?,i,?,.,?,.
CCN(CC)CCCNc1nc(-c2ccccc2)nc2ccccc12,?,i,?,-2%,i,7%
